Measured values from the antibiotic and cytotoxicity screens of Wong et al. (2023).
Among all 39,000 compounds or so, about 3,300 (8.5%) were called active. Only a selection was taken, and actives are over-represented in it overall.

test system: HepG2; experiment: cytotoxicity call (relative viability < 0.9); details: 10 µM

Row | Structure (SMILES) | cytotoxicity call
1 | Cn1cccc1CNCCCN1CCOCC1 | inactive
2 | Cc1ccc(S(=O)(=O)Nc2cccc3c2O[C@H](CN(C)C(=O)Nc2ccc(C(F)(F)F)cc2)[C@H](C)CN([C@H](C)CO)C3=O)cc1 | inactive
3 | Cc1noc(C)c1S(=O)(=O)Nc1ccc2c(c1)C(=O)N([C@H](C)CO)C[C@@H](C)[C@@H](CN(C)S(=O)(=O)c1ccccc1)O2 | inactive
4 | C[C@@H]1CCCCO[C@H](CN(C)Cc2ccc(C(F)(F)F)cc2)[C@@H](C)CN([C@@H](C)CO)C(=O)c2cc(NC(=O)c3ccncc3)ccc2O1 | inactive
5 | C[C@H](CO)N1C[C@H](C)[C@@H](CN(C)S(=O)(=O)c2ccc(F)cc2)OCCCC[C@H](C)Oc2ccc(NC(=O)Nc3ccc4c(c3)OCO4)cc2C1=O | inactive
6 | Cc1noc(C)c1S(=O)(=O)Nc1ccc2c(c1)C(=O)N([C@H](C)CO)C[C@@H](C)[C@H](CN(C)C)OCCCC[C@@H](C)O2 | inactive
7 | C[C@H](CO)N1C[C@H](C)[C@H](CN(C)C(=O)Nc2ccc(C(F)(F)F)cc2)Oc2ccc(NC(=O)Nc3ccccc3)cc2CC1=O | inactive
8 | C[C@H](CO)N1C[C@H](C)[C@H](CN(C)CC2CCCCC2)OCCCC[C@H](C)Oc2ccc(NC(=O)Cc3ccccc3)cc2C1=O | inactive
9 | CN1C(=O)c2cc(NC(=O)c3ccc(C(F)(F)F)cc3)ccc2OC[C@@H]2O[C@H](CC(=O)NC3Cc4ccccc4C3)CC[C@@H]21 | inactive
10 | O=C(CCCCCCC(=O)Nc1ccc(C(=O)NCCOCCOCCNC(=O)c2ccc(NC(=O)CCCCCCC(=O)NO)cc2)cc1)NO | inactive
11 | C[C@@H]1CN([C@H](C)CO)C(=O)Cc2cc(NC(=O)Nc3cccc4ccccc34)ccc2O[C@@H]1CN(C)CC1CCCCC1 | active
12 | O=c1ccn([C@@H]2O[C@H](CO)[C@@H](O)[C@H]2O)c(=O)[nH]1 | inactive
13 | C[C@@H]1CN([C@H](C)CO)C(=O)Cc2cc(NC(=O)Cc3cn(C)c4ccccc34)ccc2O[C@H]1CN(C)Cc1ccc(-c2ccccc2)cc1 | active
14 | O=C1CN(c2ccccc2)C(=O)N1 | inactive
15 | CCNC(=O)CCC(N)C(=O)[O-].[K+] (stereo unspecified) | inactive
16 | C[C@@H]1CCCCO[C@@H](CN(C)S(=O)(=O)c2ccccc2)[C@H](C)CN([C@H](C)CO)C(=O)c2cc(NC(=O)Nc3ccc(F)cc3)ccc2O1 | inactive
17 | COc1ccc(NC(=O)N(C)C[C@@H]2OCCCC[C@H](C)Oc3ccc(NS(=O)(=O)c4ccc(OC)cc4)cc3C(=O)N([C@H](C)CO)C[C@@H]2C)cc1 | inactive
18 | C[C@H]1CN([C@@H](C)CO)C(=O)c2cc(NC(=O)Nc3ccc(C(F)(F)F)cc3)ccc2O[C@H]1CN(C)Cc1ccccc1 | active
19 | COc1ccc(S(=O)(=O)Nc2cccc3c2O[C@H](CN(C)C(=O)Nc2cccc4ccccc24)[C@H](C)CN([C@@H](C)CO)C3=O)cc1 | inactive
20 | C[C@@H]1CN([C@H](C)CO)C(=O)c2cc(NC(=O)Nc3ccccc3)ccc2O[C@@H](C)CCCCO[C@H]1CN(C)Cc1ccc(Cl)c(Cl)c1 | active

Row | Structure (SMILES) | cytotoxicity call
21 | CCCNC(=O)C[C@H]1CC[C@@H]2[C@H](COc3ccc(NS(=O)(=O)c4ccccc4C)cc3C(=O)N2C)O1 | inactive
22 | COc1ccc(C#Cc2ccc3c(c2)O[C@@H](CN(C)C(=O)CN2CCOCC2)[C@H](C)CN([C@@H](C)CO)S3(=O)=O)cc1 | inactive
23 | C[C@@H]1CN([C@@H](C)CO)C(=O)c2cccc(NC(=O)C3CCCCC3)c2O[C@H]1CN(C)S(=O)(=O)c1cn(C)cn1 | inactive
24 | C[C@@H]1CN([C@H](C)CO)C(=O)CCCn2nncc2CO[C@@H]1CN(C)C(=O)Nc1cccc2ccccc12 | inactive
25 | C[C@H](CO)N1C[C@H](C)[C@@H](CN(C)C(=O)C2CCC2)Oc2cc(C#Cc3ccncc3)ccc2S1(=O)=O | active
26 | C[C@@H]1CN([C@@H](C)CO)C(=O)c2cc(NC(=O)c3ccncc3)ccc2O[C@@H](C)CCCCO[C@@H]1CN(C)S(C)(=O)=O | inactive
27 | O=C(Nn1cnnc1)c1ccccc1 | inactive
28 | C[C@H](CO)N1C[C@H](C)[C@@H](CN(C)C(=O)Cc2cccnc2)Oc2ncc(C#Cc3ccccc3F)cc2C1=O | inactive
29 | CCCN(C)C[C@@H]1Oc2cc(C#Cc3ccc(OC)cc3)ccc2S(=O)(=O)N([C@H](C)CO)C[C@@H]1C | inactive
30 | COc1cccc(NC(=O)N2C[C@@H](O)COC[C@H]3O[C@H](CC(=O)NC4Cc5ccccc5C4)CC[C@@H]32)c1 | inactive
31 | Cc1ccc(S(=O)(=O)Nc2ccc3c(c2)C(=O)N([C@H](C)CO)C[C@@H](C)[C@@H](CN(C)C(=O)Cc2ccccc2)OCCCC[C@H](C)O3)cc1 | inactive
32 | CSc1nc(-c2ccccc2)cc(-c2cccs2)c1C#N | inactive
33 | C[C@H](CO)N1C[C@H](C)[C@@H](CN(C)S(=O)(=O)c2cccs2)Oc2ccc(NS(=O)(=O)c3cccs3)cc2CC1=O | active
34 | N#Cc1c(-c2ccccc2)no[n+]1[O-] | inactive
35 | O=S(=O)(NCC[C@@H]1CC[C@H](NS(=O)(=O)c2ccccc2Cl)[C@H](CO)O1)c1ccc(F)cc1 | inactive
36 | COc1ccc(CN(C)C[C@@H]2OCCCC[C@@H](C)Oc3ccc(NS(=O)(=O)c4ccc(Cl)cc4)cc3C(=O)N([C@H](C)CO)C[C@H]2C)cc1 | inactive
37 | Cc1cc(C(=O)Nc2cccc3c2O[C@@H](CN(C)S(=O)(=O)c2ccc(Cl)cc2)[C@@H](C)CN([C@@H](C)CO)C3=O)n(C)n1 | inactive
38 | O=C1N[C@@H](Cc2c[nH]c3ccccc23)COC(=O)[C@@H](Cc2ccc(F)cc2)CC=CC[C@@H]1CC(=O)N(CCO)Cc1ccccc1 | active
39 | COC(=O)Nc1nc2cc(C(=O)c3cccs3)ccc2[nH]1 | inactive
40 | C[C@H]1CN([C@@H](C)CO)C(=O)c2cc(NC(=O)CCCCCC(=O)Nc3ccccc3N)ccc2O[C@H]1CN(C)CC1CCCCC1 | active
